Where a name gives a salt, the structure may show the parent alone. ± gives the standard deviation of the averaged measurements.
test system: 24.0 GACCACAGCCCCCAGCAGGGGAGGCCCCCAGCAGGGGAGGCCCACACCTGCCCCAGCACCT; assay: fraction of 1-bp insertions among edited reads; higher = more 1-bp insertion outcomes; conditions: mESC; 2uM; 72 h treatment, harvest day 5

Row | Compound | fraction of 1-bp insertions among edited reads
1 | CC(=O)O/N=C1\C(=O)N(Cc2cc(Cl)ccc2Cl)c2ccc(Cl)cc21 | 0.0444
2 | Cc1cc(C)nc(SCC(=O)Nc2ncc(Cc3cccc4ccccc34)s2)n1 | 0.105
3 | Nc1cc(F)ccc1NC(=O)c1ccc(CNC(=O)/C=C/c2cccnc2)cc1 [Tucidinostat (Chidamide)] | 0.103
4 | CCCCOc1c(C(=O)c2c(F)cc(C)cc2F)c[nH]c2nncc1-2 | 0.0164

test system: 6.0 (DMSO control at this site: 1-bp insertion 0.296, MH deletion 0.491, edited 0.076) ACGATTGGCCCCCACAAAGCGGACCAGCCAGCGTGCTAGGGAATAAGGCCAACTTGCACCC; assay: as above; conditions: mESC; 2uM; 72 h treatment, harvest day 5

Row | Compound | fraction of 1-bp insertions among edited reads
5 | Cc1cccc(CC(=O)N2CCc3c2ccc(-c2cn(C)c4ncnc(N)c24)c3F)n1 | 0.337
6 | Cc1ccc(C(=O)NCCCCCC(=O)Nc2ccccc2N)cc1 | 0.292
7 | CC(=O)O/N=C1\C(=O)N(Cc2cc(Cl)ccc2Cl)c2ccc(Cl)cc21 | 0.256
8 | O=C1Cc2c([nH]c3ccc(Br)cc23)-c2ccccc2N1 [Kenpaullone] | 0.274
9 | CC(C)(C#N)c1ccc(N2C(=O)OCc3cnc4ccc(-c5cnc6ccccc6c5)cc4c32)cc1 | 0.267
10 | CCc1c2c(nc3ccc(OC(=O)N4CCC(N5CCCCC5)CC4)cc13)-c1cc3c(c(=O)n1C2)COC(=O)[C@]3(O)CC [Irinotecan HCl Trihydrate] | 0.249
11 | O=C(c1cccc(Cl)c1F)N1CCN(Cc2cccc(Nc3nccs3)n2)CC1 | 0.193
12 | C[C@@H]1CN(CC(=O)Nc2ccc3c(c2)Cc2cccc(-c4cc(=O)cc(N5CCOCC5)o4)c2S3)C[C@H](C)O1 | 0.475
13 | COc1ccccc1-c1cc(Nc2cccc(CS(N)(=O)=O)c2)ncn1 | 0.281
14 | Nc1ncnc2c1c(-c1cnc3[nH]ccc3c1)nn2C1CCCC1 | 0.412
15 | CNc1ccc([N+](=O)[O-])c(Nc2ccc3[nH]ncc3c2)n1 | 0.269
16 | Cc1cc(C)nc(SCC(=O)Nc2ncc(Cc3cccc4ccccc34)s2)n1 | 0.295
17 | CO[C@H]1/C=C/O[C@@]2(C)Oc3c(C)c(O)c4c(O)c(c(/C=N/N5CCN(C6CCCC6)CC5)c(O)c4c3C2=O)NC(=O)/C(C)=C\C=C\[C@H](C)[C@H](O)[C@@H](C)[C@@H](O)[C@@H](C)[C@H](OC(C)=O)[C@@H]1C [Rifapentine] | 0.258
18 | Nc1nc2[nH]cc(CCc3ccc(C(=O)N[C@@H](CCC(=O)O)C(=O)O)cc3)c2c(=O)[nH]1 [Pemetrexed] | 0.152
19 | CCn1c(=O)c(-c2ccc(Cl)cc2Cl)cc2cnc(Nc3ccc(N4CCNCC4)c(F)c3)nc21 | 0.288
20 | Nc1cc(F)ccc1NC(=O)c1ccc(CNC(=O)/C=C/c2cccnc2)cc1 [Tucidinostat (Chidamide)] | 0.272
21 | CCN1CCN(CC(=O)Nc2ccc(-c3cccc4c(=O)cc(N5CCOCC5)oc34)c3sc4ccccc4c23)CC1 | 0.0821
22 | S=c1nc[nH]c2nc[nH]c12 [6-Mercaptopurine (6-MP) Monohydrate] | 0.326
23 | CCCCOc1c(C(=O)c2c(F)cc(C)cc2F)c[nH]c2nncc1-2 | 0.258
24 | S=c1[nH]cnc2nc[nH]c12 [Mercaptopurine (6-MP)] | 0.285
25 | O=c1cc(N2CCOCC2)oc2c(-c3ccc4c(c3)OCCO4)csc12 | 0.201
26 | NC(=O)c1ccc2nc(-c3ccc(Oc4ccc(Cl)cc4)cc3)[nH]c2c1 [Chk 2 inhibitor II (BML-277)] | 0.278
27 | O=c1c(-c2ccc(O)cc2)coc2cc(O)cc(O)c12 [Genistein] | 0.253

test system: mESC LDLR-Dup GFP reporter (SpCas9 MH-deletion repair); assay: fraction of GFP+ cells relative to DMSO control (fold change); higher = more MH-deletion repair to in-frame LDLR (or more editing); conditions: 2 µM; 7 days post-transfection

Row | Compound | fraction of GFP+ cells
28 | Cn1c(=O)cc(C(=O)Nc2ccc3c(c2)OCCO3)c2ccccc21 | 0.931 ± 0.27
29 | O=c1c(O)c(-c2ccc(O)c(O)c2)oc2cc(O)cc(O)c12 [Quercetin] | 1.4 ± 0.93
30 | Cc1cccc(CC(=O)N2CCc3c2ccc(-c2cn(C)c4ncnc(N)c24)c3F)n1 | 0.925 ± 0.19
31 | CN1CCc2c(c3ccccc3n2Cc2ccc(C(=O)NO)cc2)C1 [Tubastatin A] | 0.802 ± 0.093
32 | Cc1ccc(C(=O)NCCCCCC(=O)Nc2ccccc2N)cc1 | 1.26 ± 0.13
33 | CC(=O)O/N=C1\C(=O)N(Cc2cc(Cl)ccc2Cl)c2ccc(Cl)cc21 | 1.21 ± 0.075
34 | O=C1Cc2c([nH]c3ccc(Br)cc23)-c2ccccc2N1 [Kenpaullone] | 1.53 ± 0.057
35 | CC(C)(C#N)c1ccc(N2C(=O)OCc3cnc4ccc(-c5cnc6ccccc6c5)cc4c32)cc1 | 1.01 ± 0.45
36 | CCc1c2c(nc3ccc(OC(=O)N4CCC(N5CCCCC5)CC4)cc13)-c1cc3c(c(=O)n1C2)COC(=O)[C@]3(O)CC [Irinotecan HCl Trihydrate] | 0.463 ± 0.066
37 | O=C(c1cccc(Cl)c1F)N1CCN(Cc2cccc(Nc3nccs3)n2)CC1 | 1.25 ± 0.38
38 | C[C@@H]1CN(CC(=O)Nc2ccc3c(c2)Cc2cccc(-c4cc(=O)cc(N5CCOCC5)o4)c2S3)C[C@H](C)O1 | 0.516 ± 0.11
39 | COc1ccccc1-c1cc(Nc2cccc(CS(N)(=O)=O)c2)ncn1 | 1.17 ± 0.072
40 | Nc1ncnc2c1c(-c1cnc3[nH]ccc3c1)nn2C1CCCC1 | 0.289 ± 0.034
41 | CNc1ccc([N+](=O)[O-])c(Nc2ccc3[nH]ncc3c2)n1 | 2.16 ± 0.36
42 | CC(=O)Nc1ccc(NC(=S)NC(=O)c2ccc(C(C)(C)C)cc2)cc1 [Tenovin-1] | 0.623 ± 0.14
43 | Cc1cc(C)nc(SCC(=O)Nc2ncc(Cc3cccc4ccccc34)s2)n1 | 1.15 ± 0.61
44 | CN(C)CCNC(=O)c1cccn2c(=O)c3cc4ccccc4cc3nc12 | 1.06 ± 0.28
45 | CCn1cc(C(=O)O)c(=O)c2ccc(C)nc21 [Nalidixic acid] | 1.08 ± 0.015
46 | CO[C@H]1/C=C/O[C@@]2(C)Oc3c(C)c(O)c4c(O)c(c(/C=N/N5CCN(C6CCCC6)CC5)c(O)c4c3C2=O)NC(=O)/C(C)=C\C=C\[C@H](C)[C@H](O)[C@@H](C)[C@@H](O)[C@@H](C)[C@H](OC(C)=O)[C@@H]1C [Rifapentine] | 3.03 ± 0.37

Row | Compound | fraction of GFP+ cells
47 | CCn1cc(C(=O)O)c(=O)c2cc(F)c(N3CCNCC3)nc21 [Enoxacin] | 1.04 ± 0.096
48 | O=C(COc1cccc2c(=O)[nH]ccc12)c1ccccc1 | 0.936 ± 0.095
49 | Nc1nc2[nH]cc(CCc3ccc(C(=O)N[C@@H](CCC(=O)O)C(=O)O)cc3)c2c(=O)[nH]1 [Pemetrexed] | 1.53 ± 0.08
50 | CCn1c(=O)c(-c2ccc(Cl)cc2Cl)cc2cnc(Nc3ccc(N4CCNCC4)c(F)c3)nc21 | 0.433 ± 0.12
51 | Nc1ncn([C@@H]2O[C@H](CO)[C@@H](O)[C@H]2O)c(=O)n1 [Azacitidine] | 1.1 ± 0.089
52 | Nc1nc2n[nH]nc2c(=O)[nH]1 [Azaguanine-8] | 1.43 ± 0.23
53 | CC1=C(C(=O)Nc2ccc3[nH]ncc3c2)C(c2ccc(F)cc2)NC(=O)N1 (stereo not given) | 1.53 ± 0.42
54 | CCN1CCN(CC(=O)Nc2ccc(-c3cccc4c(=O)cc(N5CCOCC5)oc34)c3sc4ccccc4c23)CC1 | 1.08 ± 0.16
55 | Nc1nc(F)nc2c1ncn2[C@@H]1O[C@H](COP(=O)(O)O)[C@@H](O)[C@@H]1O [Fludarabine Phosphate] | 0.855 ± 0.23
56 | S=c1nc[nH]c2nc[nH]c12 [6-Mercaptopurine (6-MP) Monohydrate] | 1.21 ± 0.061
57 | N=C(NOCC(O)CN1CCCCC1)c1cccnc1 (stereo not given) | 0.805 ± 0.12
58 | CCCCOc1c(C(=O)c2c(F)cc(C)cc2F)c[nH]c2nncc1-2 | 1.7 ± 0.11
59 | S=c1[nH]cnc2nc[nH]c12 [Mercaptopurine (6-MP)] | 2.22 ± 1.1
60 | Oc1cccc(-c2nc(N3CCOCC3)c3oc4ncccc4c3n2)c1 | 0.542 ± 0.15
61 | Oc1nc(-c2ccc(C(F)(F)F)cc2)nc2c1CSCC2 | 0.752 ± 0.014
62 | O=c1cc(N2CCOCC2)oc2c(-c3ccc4c(c3)OCCO4)csc12 | 0.48 ± 0.029
63 | NC(=O)c1ccc2nc(-c3ccc(Oc4ccc(Cl)cc4)cc3)[nH]c2c1 [Chk 2 inhibitor II (BML-277)] | 0.961 ± 0.26
64 | O=c1c(-c2ccc(O)cc2)coc2cc(O)cc(O)c12 [Genistein] | 1.07 ± 0.17
65 | Cc1ccc(CNc2ncnc3ccc(-c4ccc(CO)o4)cc23)o1 | 1.08 ± 0.19
